Results from PubChem BioAssay (NCATS).
“And” between values parts separate entries of the source, which are not always exact repeats. Equal entries are not always repeated. Results filed as inconclusive are left out. The source made the active and inactive calls. Unless noted, calls come from the whole dose curve; as a rule, active = well fitted curve in the direction sought with a large enough effect; inconclusive = small, poorly fitted or top-dose-only effect, or another doubt; inactive = no such curve, though single readings can be large; an effect the other way counts as inactive or inconclusive.

Assays:
[1] = Cell Viability - Mesenchymal (AID 546);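 note: cells exposed to compound for 40 hours before reading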
How it was run: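 Normal human renal glomerulus-derived kidney mesenchymal cells, 1000 per well in complete medium, were treated with compounds for 40 hr at 37 °C. Viability was read as intracellular ATP by CellTiter-Glo luminescence; AC50 values came from Hill-equation fits of qHTS concentration-response data.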

[2] = Cellular Toxicity (caspase-3) HepG2 (AID 654);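 note: cells exposed to compound for 16 hours before reading; 0% = DMSO alone and 100% = caspase signal from 100 µM tamoxifen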
How it was run: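 Cells plated 5 hr at 37 °C, compound added, incubated 16 hr at 37 °C. Caspase-Glo 3/7 reagent followed, 20 min at room temperature, then luminescence read. Activation scored as signal increase; AC50 from Hill fit.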

[3] = Cellular Toxicity (caspase-3) HUV-EC-C (AID 656)
How it was run: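 HUV-EC-C endothelial cells, 1000/well, were pre-incubated 5 hr at 37°C, then exposed to compounds for 16 hr at 37°C. Caspase-Glo 3/7 luminescence was read after 20 min at room temperature. AC50 came from Hill fits, normalized to DMSO and 100 uM tamoxifen.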

[4] = Cellular Toxicity (caspase-3) Mesangial (AID 660);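 note: combined caspase 3 and 7 activity read by Caspase-Glo luminescence; cells exposed to compound for 16 h before the caspase read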
How it was run: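 Mesangial cells, 1000/well, 5 h settle at 37 °C; compound 16 h, 37 °C; Caspase-Glo 3/7 reagent 20 min RT; luminescence. Norm.: DMSO = 0%, tamoxifen 100 uM = 100%. AC50, Hill fit.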

[5] = Cellular Toxicity (caspase-3) SK-N-SH (AID 661);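 note: 0% = DMSO basal and 100% = 10 µM staurosporine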
How it was run: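 Human neuroblastoma SK-N-SH, 1500 cells/well, 5 hr pre-incubation, then compound 16 hr, 37 °C. Caspase-Glo 3/7 reagent, 1 hr RT, luminescence. Norm. to DMSO/10 uM staurosporine; Hill-fit AC50.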

[6] = Cellular Toxicity (caspase-3) Hek293 (AID 664); settings: HEK293 caspase-3 activation, DMSO = 0%, 100 µM tamoxifen = 100%; at 92.2 µM (top of the series);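 note: cells exposed to compound for 16 h at 37 °C before readout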
How it was run: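 Cells plated, 5 hr at 37 °C; compounds added; 16 hr at 37 °C; Caspase-Glo 3/7 reagent, 20 min RT; luminescence read. Activation expressed relative to DMSO and 100 uM tamoxifen, AC50 by Hill model.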

[7] = Cellular Toxicity (caspase-3) NIH 3T3 (AID 666);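 note: caspase signal read after 16 h compound exposure; 0% = DMSO basal and 100% = 100 µM tamoxifen stimulation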
How it was run: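 Luminescence from aminoluciferin released by caspase-3/7 cleavage of a peptide substrate served as read-out. Mouse fibroblast NIH 3T3 cells were exposed to compounds over a concentration range for 16 hours, and AC50 values came from standard Hill modelling.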

[8] = Cell Viability - LYMP2-023 (AID 975);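 note: cellular ATP measured by luciferase luminescence as viability proxy; cells exposed to compound for 24 hours at 37 °C; plate controls were DMSO only for no effect and 92 µM tetraoctylammonium bromide control for full effect; nearly all actives have a fitted effect of over 55% in size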
How it was run: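 2500 cells/well, 5 hr 37 C; cpd 24 hr 37 C; CellTiter-Glo, 30 min RT; luminescence. qHTS conc-response, Hill fit -> AC50. Pos ctrl tetraoctylammonium bromide.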

[9] = Cell Viability - LYMP2-014 (AID 983);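 note: cells exposed to compound for 24 h at 37 °C; plate controls were DMSO only for no effect and 92 µM tetraoctylammonium bromide for full effect; nearly all actives have a fitted effect of over 50% in size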
How it was run: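 Luminescent ATP signal (CellTiter-Glo, 30 min at room temperature) serves as the viability read-out after 24 hr compound exposure at 37 C. Cells were seeded at 2500 per well and settled 5 hr beforehand.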

[10] = Cell Viability - LYMP2-026 (AID 989);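 note: cells exposed to compound for 24 h at 37 °C; % is set by controls: 0 for no effect and ±100 for the full control effect; nearly all actives have a fitted effect of over 50% in size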
How it was run: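 Luminescent ATP signal (CellTiter-Glo, 30 min room temperature) measures viable lymphoblastoid cells after 24 hr compound treatment at 37 C. Decreased ATP reflects acute toxicity; AC50 values come from Hill-equation modeling.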

[11] = molecular target: Peroxisome proliferator-activated receptor delta (Homo sapiens) (UniProt Q03181); test: qHTS assay for small molecule agonists of peroxisome proliferator-activated receptor delta signaling (AID 588534; calls by dose curve;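 note: 0% = DMSO basal wells and 100% = positive control agonist at 10 µM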)
Chain of Peroxisome proliferator-activated receptor delta (Homo sapiens) (Q03181 whole entry, looked up): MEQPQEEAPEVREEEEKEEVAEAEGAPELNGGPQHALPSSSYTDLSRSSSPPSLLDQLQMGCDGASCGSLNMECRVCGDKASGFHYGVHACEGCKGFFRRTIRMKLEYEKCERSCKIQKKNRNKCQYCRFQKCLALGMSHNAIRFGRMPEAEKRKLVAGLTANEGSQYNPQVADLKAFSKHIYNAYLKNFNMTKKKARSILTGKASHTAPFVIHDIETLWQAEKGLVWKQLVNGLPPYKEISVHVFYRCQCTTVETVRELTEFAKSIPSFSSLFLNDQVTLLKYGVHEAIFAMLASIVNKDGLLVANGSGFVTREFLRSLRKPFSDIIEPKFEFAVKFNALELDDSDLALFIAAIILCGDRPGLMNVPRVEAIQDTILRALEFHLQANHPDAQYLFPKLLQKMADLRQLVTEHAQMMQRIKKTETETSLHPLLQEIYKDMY
How it was run: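 Fluorescence from CCF4 substrate cleavage by beta-lactamase reporter, read 2 hrs at RT, measured agonist activity. Compounds were tested with 18 hrs exposure at 37 C. Concentration-response data fitted to Hill equation.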

[12] = molecular target: Vitamin D3 receptor (Homo sapiens) (UniProt P11473); test: qHTS assay for small molecule antagonists of vitamin D receptor signaling (AID 588541; calls by dose curve;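 note: receptor activated by calcitriol during compound treatment; % is set by controls: 0 for no effect and ±100 for the full control effect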)
Chain of Vitamin D3 receptor (Homo sapiens) (P11473 whole entry, looked up): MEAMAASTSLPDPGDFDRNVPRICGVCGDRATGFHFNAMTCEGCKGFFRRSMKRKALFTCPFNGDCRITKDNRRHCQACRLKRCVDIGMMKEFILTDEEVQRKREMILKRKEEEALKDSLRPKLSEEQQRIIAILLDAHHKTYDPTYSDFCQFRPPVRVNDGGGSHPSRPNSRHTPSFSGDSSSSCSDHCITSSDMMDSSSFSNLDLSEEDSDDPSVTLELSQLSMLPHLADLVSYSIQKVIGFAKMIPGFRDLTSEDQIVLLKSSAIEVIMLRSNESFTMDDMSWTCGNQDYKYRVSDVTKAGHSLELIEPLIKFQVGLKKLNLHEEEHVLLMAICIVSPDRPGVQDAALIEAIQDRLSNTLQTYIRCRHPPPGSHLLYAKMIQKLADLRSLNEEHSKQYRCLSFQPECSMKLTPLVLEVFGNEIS
How it was run: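 VDR-UAS-bla HEK293T cells (2000/well, 2% charcoal-stripped FBS) were treated with titrated compounds plus 1-alpha,25-dihydroxyvitamin D3 (50 nM or 3 nM final) for 16 h at 37 C. CCF4 beta-lactamase fluorescence was read; Hill fits gave IC50.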

[13] = molecular target: Vitamin D3 receptor (Homo sapiens) (UniProt P11473); test: qHTS assay for small molecule agonists of vitamin D receptor signaling (AID 588543; calls by dose curve;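 note: 0% = DMSO basal and 100% = reference agonist control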)
How it was run: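 GeneBLAzer VDR-UAS-bla HEK293T cells in 2% charcoal-stripped FBS medium were dosed with compound titrations for 16 h at 37 °C; CCF4 β-lactamase readout (405 nm ex, 460/530 nm em). EC50 and efficacy from Hill fits, normalized to 50 nM calcitriol (100%) and DMSO (0%).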

[14] = qHTS assay for small molecule activators of the p53 signaling pathway (AID 651743; active = well fitted activation curve with a large enough effect in the signal ratio, not every such curve was filed as active; the % refers to the signal ratio; note: % of control where 0% means no effect); settings: HCT-116 p53RE-bla, beta-lactamase FRET ratio, 16 h; activation: active compounds read high
How it was run: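 Cell-based beta-lactamase reporter (p53 response elements, HCT-116 background). After a 5-hour preincubation, cells received compound for 16 hours at 37 C; substrate development ran 2 hours at room temperature.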

[15] = molecular target: Nuclear receptor ROR-gamma (Homo sapiens) (UniProt P51449); test: qHTS assay for small molecule antagonists of the retinoid-related orphan receptor gamma (ROR-gamma) signaling pathway (AID 651802);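 note: CHO cells with doxycycline-induced ROR-gamma expression; luciferase reporter luminescence driven by ROR response element; % is set by controls: 0 for no effect and ±100 for the full control effect; nearly all actives have a fitted effect of over 60% in size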
Chain of Nuclear receptor ROR-gamma (Homo sapiens) (P51449 whole entry, looked up): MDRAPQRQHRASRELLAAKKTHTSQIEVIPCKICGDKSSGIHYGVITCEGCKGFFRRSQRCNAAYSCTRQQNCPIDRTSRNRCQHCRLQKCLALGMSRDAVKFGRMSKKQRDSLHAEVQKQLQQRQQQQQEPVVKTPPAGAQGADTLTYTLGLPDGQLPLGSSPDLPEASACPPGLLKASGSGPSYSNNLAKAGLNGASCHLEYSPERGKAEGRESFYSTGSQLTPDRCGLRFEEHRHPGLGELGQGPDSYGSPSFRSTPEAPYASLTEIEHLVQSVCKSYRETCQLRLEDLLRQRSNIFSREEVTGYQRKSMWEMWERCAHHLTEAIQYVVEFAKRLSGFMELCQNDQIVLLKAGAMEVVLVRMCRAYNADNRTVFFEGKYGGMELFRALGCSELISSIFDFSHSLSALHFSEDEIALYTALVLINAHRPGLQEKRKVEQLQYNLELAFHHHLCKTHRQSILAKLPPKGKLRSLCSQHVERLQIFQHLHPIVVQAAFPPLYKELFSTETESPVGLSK
How it was run: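 CHO, TET-inducible ROR + RORE-LUC reporter, 1536-well qHTS. Compound pinned, doxycycline added, 16hr 37C/5% CO2. ONE-Glo, 30 min RT, luminescence; signal drop scored as antagonism.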

[16] = qHTS assay for small molecule agonists of the antioxidant response element (ARE) signaling pathway measured by Nrf2-dependant transcriptional activity - cell viability counter screen (AID 720653; active = well fitted curve in the direction sought with a large enough effect in the repeat runs; an effect the other way counts as inactive or inconclusive; note: % is set by controls: 0 for no effect and ±100 for the full control effect); settings: ARE-bla HepG2 viability, CellTiter-Glo ATP luminescence, 16 h; active compounds read low
How it was run: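 ARE-bla HepG2 cells (2,000/well) rested 5 hrs at 37C/5% CO2, then exposed to compounds in DMSO for 16 hrs. Viability was read in the same wells as intracellular ATP by luminescence, 30 min at room temperature after reagent addition.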

[17] = Cell Viability - HepG2 (AID 433; calls by dose curve;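 note: potency is the fitted concentration of half-maximal effect; cells exposed to compound for 40 hours; potency for ATP loss meaning cytotoxicity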); settings: qHTS
How it was run: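 HepG2 hepatocellular carcinoma cells (1500/well) were treated with compounds for 40 h at 37 °C in complete medium; intracellular ATP was read by CellTiter-Glo luminescence. Data were normalized to DMSO and 100 uM tamoxifen, and AC50 came from Hill fits.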

[18] = Cell Viability - SH-SY5Y (AID 544); settings: SH-SY5Y neuroblastoma cell viability; viability change, negative = cytotoxic: at 92.2 µM (top of the series);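 note: cells exposed to compound for 40 hours; nearly all actives have a fitted effect of over 55% in size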
How it was run: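 Luminescent ATP read-out (CellTiter-Glo) measures loss of viable SH-SY5Y neuroblastoma cells after 40 hr compound exposure at 37 °C. AC50 values derive from standard Hill modelling of qHTS concentration-response data.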

[19] = molecular target: Voltage-gated inwardly rectifying potassium channel KCNH2 (Homo sapiens) (UniProt Q12809); test: qHTS Assay for Small Molecule Inhibitors of the Human hERG Channel Activity (AID 588834);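 note: top concentration of the series differs between compounds; % is set by controls: 0 for no effect and ±100 for the full control effect; lower thallium flux fluorescence means stronger hERG block; nearly all actives have a fitted effect of over 50% in size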
Chain of Voltage-gated inwardly rectifying potassium channel KCNH2 (Homo sapiens) (Q12809 whole entry, looked up): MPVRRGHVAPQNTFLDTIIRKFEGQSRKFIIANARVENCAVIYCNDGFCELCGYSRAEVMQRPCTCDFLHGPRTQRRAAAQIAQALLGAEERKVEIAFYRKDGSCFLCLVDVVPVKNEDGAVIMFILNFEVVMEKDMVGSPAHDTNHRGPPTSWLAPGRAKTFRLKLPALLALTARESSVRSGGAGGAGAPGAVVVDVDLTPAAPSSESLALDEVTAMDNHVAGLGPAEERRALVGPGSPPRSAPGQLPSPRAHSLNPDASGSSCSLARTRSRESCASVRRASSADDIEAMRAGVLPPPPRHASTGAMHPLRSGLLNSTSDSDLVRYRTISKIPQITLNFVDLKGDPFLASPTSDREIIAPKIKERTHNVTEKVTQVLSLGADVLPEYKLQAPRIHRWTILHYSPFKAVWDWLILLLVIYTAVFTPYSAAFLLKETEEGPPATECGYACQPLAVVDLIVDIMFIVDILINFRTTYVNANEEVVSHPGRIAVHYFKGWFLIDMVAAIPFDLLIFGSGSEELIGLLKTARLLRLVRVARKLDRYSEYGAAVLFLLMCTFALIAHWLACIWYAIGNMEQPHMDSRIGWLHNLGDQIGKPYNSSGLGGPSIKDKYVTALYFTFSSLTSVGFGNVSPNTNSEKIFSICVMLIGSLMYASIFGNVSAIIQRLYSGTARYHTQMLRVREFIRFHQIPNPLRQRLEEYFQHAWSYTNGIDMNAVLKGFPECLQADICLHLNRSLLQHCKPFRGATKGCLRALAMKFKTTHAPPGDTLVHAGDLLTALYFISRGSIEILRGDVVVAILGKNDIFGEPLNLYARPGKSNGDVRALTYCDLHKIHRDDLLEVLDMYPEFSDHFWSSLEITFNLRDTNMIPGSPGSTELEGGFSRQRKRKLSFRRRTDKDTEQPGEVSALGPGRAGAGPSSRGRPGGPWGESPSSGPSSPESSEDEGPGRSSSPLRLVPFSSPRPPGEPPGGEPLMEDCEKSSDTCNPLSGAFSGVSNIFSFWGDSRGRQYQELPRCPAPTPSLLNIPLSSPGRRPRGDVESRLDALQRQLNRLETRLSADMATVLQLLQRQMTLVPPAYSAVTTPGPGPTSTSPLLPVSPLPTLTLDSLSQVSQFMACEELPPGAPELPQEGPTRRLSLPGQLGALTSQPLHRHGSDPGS
How it was run: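 U2OS cells transduced with hERG via BacMam (MOI ~100), plated 2000/well, loaded with FluxOR thallium dye, compound ~10 min, then stimulation buffer; fluorescence decrease read kinetically; AC50 from Hill fits.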

[20] = qHTS assay for small molecule disruptors of the mitochondrial membrane potential - 1 hr assay (AID 651754; calls by dose curve; note: % is set by controls: 0 for no effect and ±100 for the full control effect; nearly all actives have a fitted effect of over 35% in size)
How it was run: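 HepG2, 2,000 cells/well, overnight attachment; cpd or DMSO 1 hr, 37C/5% CO2; Mito-MPS dye 30 min, 37C; fluorescence monomer (490/535) and aggregate (540/590).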

c1ccc(N=NNc2ccccc2)cc1
inactive: Potency [1] | outcome [2] | outcome [3] | outcome [4] | Potency [5] | caspase-3 activation [6] -0.924% | Potency [7] | Potency [8] | Potency [9] | Potency [10] | outcome [11] | outcome [12] | outcome [13] | activation [14] -4.25% and -0.499% | Potency [15] | max response [16] -24.2% and -20.9%

ClCC(Cl)CCl
inactive: Potency [17] > 92 µM | Potency [18] | Potency [1] | outcome [2] | outcome [3] | outcome [4] | Potency [5] | caspase-3 activation [6] 1.26% | Potency [7] | Potency [8] | Potency [9] | Potency [10] | outcome [11] | outcome [12] | outcome [13] | Potency [19] | activation [14] 2.35% and -2.96% | Potency [20] | Potency [15] | max response [16] 3.4% and -4.41%

CCCCC(CC)COC(=O)c1ccc(C(=O)OCC(CC)CCCC)c(C(=O)OCC(CC)CCCC)c1 (stereo not drawn)
inactive: Potency [17] > 92 µM | Potency [18] | Potency [1] | outcome [3] | outcome [4] | Potency [5] | caspase-3 activation [6] 16.8% | Potency [7] | Potency [8] | Potency [9] | Potency [10] | outcome [11] | outcome [12] | outcome [13] | Potency [19] | activation [14] -1.5% | Potency [15] | max response [16] -7.7%

Nc1cccc2ccccc12
inactive: Potency [17] > 92 µM | Potency [18] | outcome [2] | outcome [3] | outcome [4] | Potency [5] | Potency [7] | Potency [8] | Potency [9] | Potency [10] | outcome [11] | Potency [19] | activation [14] -3.1% | Potency [20] | Potency [15] | max response [16] -19.6%

CC(C)[C@]12CC(=O)[C@H](C)[C@H]1C2
inactive: Potency [17] > 92 µM | Potency [18] | outcome [2] | outcome [3] | outcome [4] | Potency [5] | caspase-3 activation [6] -0.456% | Potency [7] | Potency [8] | Potency [10] | outcome [11] | outcome [12] | outcome [13] | Potency [19] | Potency [20] | Potency [15] | max response [16] -4.23% and -2.13%

CC(C)Br
inactive: Potency [17] > 92 µM | Potency [18] | Potency [1] | outcome [2] | outcome [3] | outcome [4] | Potency [5] | Potency [7] | Potency [8] | Potency [9] | Potency [10] | outcome [12] | outcome [13] | Potency [19] | activation [14] -2.41% | Potency [20] | Potency [15]

N#CC(Cl)(Cl)Cl
inactive: Potency [17] > 92 µM | Potency [18] | Potency [1] | outcome [4] | Potency [5] | caspase-3 activation [6] 1.68% | Potency [7] | Potency [9] | Potency [10] | outcome [11] | Potency [19] | Potency [20] | Potency [15] | max response [16] 1.54%
